“And” between values parts separate entries of the source, which are not always exact repeats. Equal entries are not always repeated. Results filed as inconclusive are left out. The source made the active and inactive calls.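 The calls were made as follows, unless noted: active = normalized viability below 100% at a tested concentration; inactive = the rest.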
How the values were obtained:
[1] = viability loss in pontine glioma line – cell-based, SU-DIPG-XVII, MIPE5.0, CellTiter-Glo, qHTS, dose response (AID 1347060; cut-off not given, nearly all actives have AC50 up to about 26 µM;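 as to AC50: cells exposed to compound for 48 hours before viability readout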); details: CellTiter-Glo ATP luminescence
[2] = viability loss in pontine glioma line – cell-based, SU-DIPG-XIII, MIPE4.0, CellTiter-Glo, qHTS, dose response (AID 1347061; cut-off not given, nearly all actives have AC50 up to about 37 µM;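 also: cells exposed to compound for 48 hours before readout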); details: CellTiter-Glo ATP luminescence
[3] = viability loss in pontine glioma line – cell-based, JHH-DIPG-1, MIPE4.0, CellTiter-Glo, qHTS, dose response (AID 1347062; cut-off not given, nearly all actives have AC50 up to about 27 µM;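 as to AC50: cells exposed to compound for two days before readout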); details: JHH-DIPG-1 viability, CellTiter-Glo ATP luminescence
[4] = viability loss in pontine glioma line – cell-based, SU-DIPG-IV, MIPE4.0, CellTiter-Glo, qHTS, dose response (AID 1347063; cut-off not given, nearly all actives have AC50 up to about 30 µM;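 also: compound exposure lasted 48 hours before the viability readout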); details: CellTiter-Glo ATP luminescence
[5] = viability loss in pontine glioma line – cell-based, SU-DIPG-XXV, MIPE5.0, CellTiter-Glo, qHTS, dose response (AID 1347065; cut-off not given, nearly all actives have AC50 up to about 26 µM;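 also: cells exposed to compound for 48 hours before ATP readout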); details: CellTiter-Glo ATP luminescence
[6] = growth inhibition of DIPG cells – cell-based, MIPE4.0 library, CellTiter-Glo luminescence, qHTS (AID 1347066; cut-off not given, nearly all actives have AC50 up to about 30 µM;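 also: cells exposed to compound for 48 hours before readout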); details: SU-DIPG-VI viability, CellTiter-Glo ATP luminescence
[7] = JHH-DIPG-1 glioma cell viability, MIPE5.0 library, CellTiter-Glo luminescence, qHTS (AID 1347067; cut-off not given, nearly all actives have AC50 up to about 26 µM;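 also: cells exposed to compound for 48 hours before readout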); details: JHH-DIPG-1 glioma viability, CellTiter-Glo ATP luminescence
[8] = growth inhibition of DIPG cells – cell-based, MIPE5.0 library, qHTS (AID 1347068; cut-off not given, nearly all actives have IC50 up to about 30 µM;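 as to IC50: cells exposed to compound for 48 hours before viability readout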); details: SU-DIPG-XXV viability
[9] = viability loss with induced miR-34 in A549 – imaging, A549 dox-inducible miR-34, nuclei and caspase counts, primary screen (AID 1347080;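 active = compounds whose cell count with miR-34 switched on is under 0.7 times the count with it off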); details: A549 miR-34 inducible, Hoechst nuclei count, 48 h
[10] = MELAS cybrid and Rieske KO viability enhancers – cell-based, MELAS cybrids, Rieske KO mouse fibroblasts, CellTiter-Glo, primary screen (AID 1508586;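 active = mean z-score across replicates of 1.96 or higher in either the MELAS or the Rieske mutant cell line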;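 also: z relative to plate mean and SD of compound and empty wells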); details: low glucose
[11] = compounds altering HSF1 focus formation in cells – imaging, Selleck Cancer Library (AID 1347162; in the data active = plate-normalised HSF1 focus index below about 0.46); details: human cells, HSF1 nuclear foci imaging, at 10 µM; SSMD: measured here: HSF1 foci SSMD mean; cell count: measured here: cell number; plate-normalised HSF1 focus index: stronger effect = lower value
[12] = drug combination growth inhibition, ovarian cancer – cell-based, oncology-focused library, rucaparib conditional, profiling panel (AID 1508598); details: patient-derived ovarian cancer cells, CellTiter-Glo viability, 144 h, stronger effect = lower value
[13] = stronger effect = lower value, cell number ratio, induced over uninduced
[14] = measured here: relative caspase fold change +Dox/-Dox
[15] = measured here: total cells with miR-34 induction, stronger effect = lower value
[16] = measured here: total cells without miR-34 induction
[17] = MELAS cybrid survival, CellTiter-Glo 48 h, stronger effect = higher value
[18] = Rieske KO mouse fibroblast survival, CellTiter-Glo 72 h
[19] = at 0.000305 µM, OCI-C5x cells, with rucaparib 10 µM, 100% = cells with rucaparib alone
[20] = at 0.000305 µM, OCI-C5x cells, without rucaparib
[21] = at 0.000305 µM, OCI-P5x cells, with rucaparib 20 µM, 100% = cells with rucaparib alone
[22] = at 0.000305 µM, OCI-P5x cells, without rucaparib
[23] = at 0.00122 µM, OCI-C5x cells, with rucaparib 10 µM, 100% = cells with rucaparib alone
[24] = at 0.00122 µM, OCI-C5x cells, without rucaparib
[25] = at 0.00122 µM, OCI-P5x cells, with rucaparib 20 µM, 100% = cells with rucaparib alone
[26] = at 0.00122 µM, OCI-P5x cells, without rucaparib
[27] = at 0.00488 µM, OCI-C5x cells, with rucaparib 10 µM, 100% = cells with rucaparib alone
[28] = at 0.00488 µM, OCI-C5x cells, without rucaparib
[29] = at 0.00488 µM, OCI-P5x cells, with rucaparib 20 µM, 100% = cells with rucaparib alone
[30] = at 0.00488 µM, OCI-P5x cells, without rucaparib
[31] = at 0.0195 µM, OCI-C5x cells, with rucaparib 10 µM, 100% = cells with rucaparib alone
[32] = at 0.0195 µM, OCI-C5x cells, without rucaparib
[33] = at 0.0195 µM, OCI-P5x cells, with rucaparib 20 µM, 100% = cells with rucaparib alone
[34] = at 0.0195 µM, OCI-P5x cells, without rucaparib
[35] = at 0.0781 µM, OCI-C5x cells, with rucaparib 10 µM, 100% = cells with rucaparib alone
[36] = at 0.0781 µM, OCI-C5x cells, without rucaparib
[37] = at 0.0781 µM, OCI-P5x cells, with rucaparib 20 µM, 100% = cells with rucaparib alone
[38] = at 0.0781 µM, OCI-P5x cells, without rucaparib
[39] = at 0.313 µM, OCI-C5x cells, with rucaparib 10 µM, 100% = cells with rucaparib alone
[40] = at 0.313 µM, OCI-C5x cells, without rucaparib
[41] = at 0.313 µM, OCI-P5x cells, with rucaparib 20 µM, 100% = cells with rucaparib alone
[42] = at 0.313 µM, OCI-P5x cells, without rucaparib
[43] = at 1.25 µM, OCI-C5x cells, with rucaparib 10 µM, 100% = cells with rucaparib alone
[44] = at 1.25 µM, OCI-C5x cells, without rucaparib
[45] = at 1.25 µM, OCI-P5x cells, with rucaparib 20 µM, 100% = cells with rucaparib alone
[46] = at 1.25 µM, OCI-P5x cells, without rucaparib
[47] = at 5 µM, OCI-C5x cells, with rucaparib 10 µM, 100% = cells with rucaparib alone
[48] = at 5 µM, OCI-C5x cells, without rucaparib
[49] = at 5 µM, OCI-P5x cells, with rucaparib 20 µM, 100% = cells with rucaparib alone
[50] = at 5 µM, OCI-P5x cells, without rucaparib

NC(=O)c1cccc(-c2cccc(OC(=O)NC3CCCCC3)c2)c1
1.45 and 0.843: fold change [9, 14]
4040 and 9560: cell count [9, 16]
inactive: outcome [1] | outcome [2] | outcome [3] | outcome [4] | outcome [5] | outcome [6] | outcome [7] | outcome [8] | fold change [9, 13] 1.39 and 0.902 | z-score [10, 17] -0.288
5620 and 8620: cell count [9, 15]
-0.11: z-score [10, 18]

CC(C)n1cnc2c(NCCc3ccc(O)cc3)nc(-c3csc4ccccc34)nc21
0.471: fold change [9, 14]
active: AC50 [1] 18.6 µM | AC50 [2] 7.43 µM | AC50 [3] 18.7 µM | AC50 [4] 10.5 µM | AC50 [5] 18.6 µM | AC50 [6] 20.9 µM | AC50 [7] 13.2 µM
0.499: z-score [10, 18]
6480: cell count [9, 15]
7140: cell count [9, 16]
inactive: outcome [8] | fold change [9, 13] 0.908 | z-score [10, 17] -0.0908

O=C(CN1C(=O)C2(CCCC2)NC[C@H]1c1cc(F)cc(F)c1)Nc1ccc2c(c1)C[C@@]1(C2)C(=O)Nc2ncccc21
inactive: outcome [1] | outcome [2] | outcome [3] | outcome [4] | outcome [5] | outcome [6] | outcome [7] | outcome [8]

Cc1ccc(C(=O)N(CCCN)[C@@H](c2oc3cc(Cl)ccc3c(=O)c2Cc2ccccc2)C(C)C)cc1
inactive: outcome [2] | plate-normalised HSF1 focus index [11] 1.05
6430: cell count [11]
0.849: SSMD [11]
active: AC50 [1] 0.0332 µM | AC50 [3] 14.8 µM | AC50 [4] 29.6 µM | AC50 [5] 0.0118 µM | AC50 [6] 8.33 µM | AC50 [7] 1.66 µM | IC50 [8] 0.0417 µM | viability [12, 19] 50.8% | viability [12, 20] 63.1% | viability [12, 21] 62% | viability [12, 22] 22.5% | viability [12, 23] 56.4% | viability [12, 24] 61.8% | viability [12, 25] 50.3% | viability [12, 26] 19.3% | viability [12, 27] 54.9% | viability [12, 28] 63.8% | viability [12, 29] 58.3% | viability [12, 30] 18.4% | viability [12, 31] 57.6% | viability [12, 32] 55.3% | viability [12, 33] 55.3% | viability [12, 34] 19.7% | viability [12, 35] 54.6% | viability [12, 36] 50.1% | viability [12, 37] 51.5% | viability [12, 38] 20.3% | viability [12, 39] 54.9% | viability [12, 40] 50.6% | viability [12, 41] 55.7% | viability [12, 42] 19.2% | viability [12, 43] 49.2% | viability [12, 44] 49% | viability [12, 45] 48.4% | viability [12, 46] 17.8% | viability [12, 47] 4.98% | viability [12, 48] 4.99% | viability [12, 49] 0.708% | viability [12, 50] 6.42%

CC[C@H](/C=C/[C@@H](C)[C@H]1CC[C@H]2[C@@H]3CC=C4C[C@@H](O)CC[C@]4(C)[C@H]3CC[C@]12C)C(C)C
inactive: outcome [1] | outcome [2] | outcome [3] | outcome [4] | outcome [5] | outcome [6] | outcome [7] | outcome [8]

Cc1[nH]nc2ccc(-c3cncc(OC[C@@H](N)Cc4ccccc4)c3)cc12
active: AC50 [1] 1.66 µM | AC50 [2] 4.69 µM | AC50 [3] 1.18 µM | AC50 [4] 2.64 µM | AC50 [5] 1.48 µM | AC50 [6] 10.5 µM | AC50 [7] 1.48 µM | IC50 [8] 1.66 µM

Cc1nc2cnc3ccc(C#Cc4cccnc4)cc3c2n1-c1ccc(C(C)(C)C#N)cc1
active: AC50 [1] 0.468 µM | AC50 [2] 0.59 µM | AC50 [3] 0.166 µM | AC50 [4] 0.0296 µM | AC50 [5] 0.209 µM | AC50 [6] 1.18 µM | AC50 [7] 1.66 µM | IC50 [8] 2.63 µM

C1Cc2[nH]nc(-c3nn[nH]n3)c2C1
inactive: outcome [1] | outcome [2] | outcome [3] | outcome [4] | outcome [5] | outcome [6] | outcome [7] | outcome [8]

O=C(NCCCNc1nc(Nc2cccc(NC(=O)N3CCCC3)c2)ncc1I)c1cccs1
1.03: fold change [9, 14]
2780: cell count [9, 15]
-3.5: SSMD [11]
inactive: fold change [9, 13] 0.948 | plate-normalised HSF1 focus index [11] 0.877 | z-score [10, 17] -0.385 | viability [12, 19] 115% | viability [12, 20] 106% | viability [12, 23] 116% | viability [12, 24] 102% | viability [12, 27] 110% | viability [12, 30] 103% | viability [12, 31] 112% | viability [12, 32] 102% | viability [12, 33] 104% | viability [12, 34] 101% | viability [12, 35] 123% | viability [12, 36] 112% | viability [12, 38] 106% | viability [12, 39] 137% | viability [12, 40] 120% | viability [12, 43] 122% | viability [12, 44] 120% | viability [12, 48] 127%
-0.479: z-score [10, 18]
7460: cell count [11]
active: AC50 [1] 16.6 µM | AC50 [2] 20.9 µM | AC50 [3] 23.5 µM | AC50 [4] 14.8 µM | AC50 [5] 3.72 µM | AC50 [6] 20.9 µM | viability [12, 21] 91.2% | viability [12, 22] 89.1% | viability [12, 25] 97.1% | viability [12, 26] 94.8% | viability [12, 28] 97.8% | viability [12, 29] 97.7% | viability [12, 37] 99.5% | viability [12, 41] 98.3% | viability [12, 42] 99.8% | viability [12, 45] 85.2% | viability [12, 46] 99.1% | viability [12, 47] 76.6% | viability [12, 49] 68.2% | viability [12, 50] 91.4%
2940: cell count [9, 16]

C=C1C(=O)OC(CCCCCCCC)C1C(=O)O (stereo unspecified)
inactive: outcome [1] | outcome [2] | outcome [3] | outcome [4] | outcome [5] | outcome [6] | outcome [7] | outcome [8]
